The source of these data is PubChem BioAssay AID504690 (Sanford-Burnham Center for Chemical Genomics, 2011).

Each structure is given as a SMILES string. Screen size: about 350,000 compounds; about 2,700 (0.77%) were called active. Shown is part of a subset that was picked to be rich in actives. Unmarked numbers belong to inactive results.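 How the source made its calls: active means inhibition reaching at least a set limit at 20 µM in the primary screen (cut at about 59% in these data); inactive means the rest.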

This test relates to glucose-6-phosphate dehydrogenase-6-phosphogluconolactonase (Plasmodium falciparum 3D7). The test can be described thus: PfG6PD enzyme inhibitors, primary screen, biochemical, fluorescence intensity, uHTS (AID 504690).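 Further: 0% = DMSO wells with substrate and 100% = DMSO wells lacking glucose-6-phosphate.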 Particulars: PfGluPho enzyme, NADPH resazurin-diaphorase fluorescence; at 20 µM; active compounds read high.
As to `O=C1OC[C@@H]2CCCN2C(=O)[C@H](CC(=O)N(CCO)Cc2ccccc2)C/C=C\CC[C@@H]1Cc1ccc(F)cc1`, the inhibition was -6.25%.
The same measure for `O=C(CSc1ccc(C(F)(F)F)cc1[N+](=O)[O-])NCCOc1ccccc1`: 4.59%; for `CCc1c(C)sc(NC(=O)c2cccs2)c1C(N)=O`: 71% (active); for `Cc1ccc(CSc2ccc(S(=O)(=O)N3CCCCC3)cn2)cc1`: 10.9%.
With `COc1ccc(N2CCN(S(=O)(=O)c3cc(Br)cnc3N)CC2)cc1`, the inhibition is -12.2%.
Turning to `C/C(=C\c1ccco1)CN1CCC(N2CCC(C(=O)N3CCOCC3)CC2)CC1`, the inhibition is -6.22%.
`CC1=C/C(=N\OS(=O)(=O)c2ccccc2)C=CC1=O`: the inhibition was 116% (active).
Take `CC(C)(C)c1cc(=O)n2c(nc3ccccc32)[nH]1`: the inhibition was 12.8%.
Consider `COc1cccc(C(CC(=O)NCCN2CCOCC2)NS(=O)(=O)c2ccc(C)cc2)c1OC` (stereo not drawn), for which the inhibition was 11%.
For `Cn1cnnc1SCC(=O)Nc1ccc(N2CCOCC2)cc1`, the inhibition is 7.84%.
As for `CCN1CCN(c2ccc([N+](=O)[O-])cc2C(=O)c2ccc(Cl)cc2)CC1`, the inhibition was 11.2%.
Consider `Cc1ccc(C=O)c([B-](F)(F)F)c1`, for which the inhibition is -13.1%.
For `CC(=O)Nc1sc2c(c1C(c1cccc(F)c1)N1CCN(CCO)CC1)CCCC2` (stereo not drawn), the inhibition was 7.18%.
As for `O=C(CCN1C(=O)COc2ccccc21)NCCCN1CCN(c2ccc(F)cc2)CC1`, the inhibition was -3.8%.
Regarding `Clc1ccc2c(c1)C1=C(C(c3ccncc3)O2)C(c2ccc(Br)cc2)n2ncnc2N1` (stereo not drawn), the inhibition was 78.5% (active).
`O=C(C1CCC1)N1CCN(c2ccccc2)CC1`: the inhibition was -11.2%.
With `CCOC(=O)Cn1c2c(c(-c3ccccc3OC)cc1=O)CCCC2`, the inhibition is 10.3%.
Turning to `O=C(NC12CC3CC(CC(C3)C1)C2)N1CCCC(CO)C1` (stereo not drawn), the inhibition was -9.02%.
As for `CC(C)CCC(=O)Nc1cc(S(=O)(=O)N2CCOCC2)ccc1N1CCCC1`, the inhibition was 10.5%.
For `CCc1nnc(NC(=O)CSc2nc3c(c(=O)n2-c2ccccc2OC)SCC3)s1`, the inhibition is 43%.
On to `O=C(/C=C/c1ccco1)Nc1ccc(Oc2ccccc2)cc1`, for which the inhibition was 62.8% (active).
Turning to `Cc1oc(C)c(C(=O)NCCCC(=O)O)c1C(=O)NCCCC(=O)O`, the inhibition is 2.34%.
The same measure for `O=C(OCc1ccccc1)N1CCC2CC1c1ccc(-c3ccc4c(c3)OCO4)cc12` (stereo not drawn): 2.75%; for `O=C(Oc1c(-c2ccco2)oc2ccccc2c1=O)c1cccnc1`: -16.3%.
Consider `Cc1nc2ccc(NC(=O)c3cccc(S(=O)(=O)N4CCOCC4)c3)cc2s1`, for which the inhibition was 19.6%.
Consider `CCCCNC(=O)c1ccccc1NC(=O)C1=C(C)OCCS1`, for which the inhibition is -13.5%.
For `CCOC(=O)c1sc(NC(=O)CSc2nc(C)cc(C(F)(F)F)n2)c(C#N)c1C`, the inhibition is 60.4% (active).
With `CC(C)C[C@@H](NC(=O)[C@H]1CCCN1C(=O)Cc1ccccc1)C(N)=O`, the inhibition is -7.04%.
For `COc1cccc(C(=O)Nc2ccc3nc4n(c(=O)c3c2)CCCCC4)c1`, the inhibition is 20%.
`N#Cc1c(N)sc2c1CCN(C(=O)OCc1ccccc1)C2`: the inhibition was 42.3%.
As to `Cn1sc(=O)c2cc(S(=O)(=O)NC3CC3)ccc21`, the inhibition is 66.3% (active).
On to `COc1cccc(C(=O)Nc2nnc(S(=O)(=O)N(C)c3ccccc3)s2)c1`, for which the inhibition is 96.6% (active).
Under `CCc1ccc2[nH]c(=O)c(Cc3ccccc3)c(O)c2c1` stands -9.56%; under `CCN(c1ccc2c(c1)OCO2)S(=O)(=O)c1cc(Br)cc2c1N(C(=O)C1CC1)CC2`, 32.5%; under `Cc1cccn2c(CNCC(C)Oc3cccnc3)c(C(=O)N3CCOCC3)nc12` (stereo not drawn), 9.53%.
The same measure for `Cn1c(CCC(=O)OCC(=O)NCc2ccccc2Cl)nc(=O)c2ccccc21`: 60.9% (active).
`O=Cc1cn(-c2ccccc2)nc1-c1ccccn1`: the inhibition was -1.58%.
Turning to `O=C(CCS(=O)(=O)c1cccc2nonc12)NCCc1ccccc1Cl`, the inhibition is 0.62%.
As for `O=C1/C(=C\c2cccnc2)CN(Cc2ccccc2)C/C1=C\c1cccnc1`, the inhibition was 20.5%.
On to `O=C(COc1ccc([N+](=O)[O-])cc1Cl)Nc1ccc2[nH]c(=O)[nH]c2c1`, for which the inhibition is 13.1%.
On to `Cc1cccc(NC(=O)c2cccc(S(=O)(=O)N3CCCC3)c2)n1`, for which the inhibition was -1.18%.
With `CC(=O)Nc1ccc(NC(=O)CCN2C(=O)C3CC=CCC3C2=O)cc1` (stereo not drawn), the inhibition was -13%.
For `Cc1ccc(-n2c(C)cc(C(=O)CSc3nnc4ccccn34)c2C)cc1`, the inhibition is 26.1%.
Under `COc1ccc(C(=O)Nc2cc(C)c(NC(=O)c3ccccc3OC)cn2)cc1` stands 79.1% (active); under `CCOC(OCC)c1ccc(/C=C\c2nccc(N)n2)cc1`, 5.93%; under `COc1ccc(S(=O)(=O)N2CCOCC2)cc1NC(=O)Cc1coc2cc(C)ccc12`, -4.24%.
As for `CCC1=NN(C(=O)Cc2ccc([N+](=O)[O-])cc2)C(O)(c2ccc(Br)cc2)C1` (stereo not drawn), the inhibition is -3.74%.
The same measure for `Cc1ccc(-c2cc(N)on2)cc1`: 8.69%; for `CCCCCN(C(=O)CCC(=O)OCC(=O)NCc1ccc(OC)cc1)c1c(N)n(CCCC)c(=O)[nH]c1=O`: 6.98%; for `COc1cc(CNC2CCCC2)c(Br)cc1OCc1ccccc1`: -14.8%.
On to `Cn1c(SCC(=O)Nc2ccc(Br)cc2F)nnc1-c1ccco1`, for which the inhibition is -4.98%.
The same measure for `CCOc1c2ccc(C(=O)NC3CCCc4ccccc43)cc2nn1CC` (stereo not drawn): 0.09%; for `Cc1cc(C(F)(F)F)nc(SCC(=O)Nc2nccs2)n1`: 14.7%; for `CCOc1ccc(-n2c(N)c(C(=O)NCC3CCCO3)sc2=S)cc1` (stereo not drawn): 67.6% (active).
For `O/N=C(\c1ccc2c(c1)OCCO2)C1CCCCC1`, the inhibition was -2.41%.
Under `C=C1c2cccc(OC)c2O[C@H](C(=O)OCC)[C@@H]1CCCCCC` stands 77.8% (active); under `COc1ccc2cc1Oc1ccc(cc1)C[C@H]1c3cc(c(OC)cc3CCN1C)Oc1c(O)c(OC)cc3c1[C@H](C2)N(C)CC3`, 10.2%; under `CCCOC1CCCN(C(=O)c2cc(COc3cncc(Cl)c3)on2)C1` (stereo not drawn), 3.11%.

For orientation: inhibition means the relative decrease from the control value, in per cent.
